According to PubChem BioAssay (NCI):
This is part of a sample that, as a whole, favours compounds with a hit. Of some 79,000 tested, about 15% had one in any assay. Values without a mark were called inactive. Activity calls are given as the source filed them. Rule as the data show it: active = growth inhibition above about 70%; inactive = the rest.

What was measured:
[1] = NCI Yeast Anticancer Drug Screen. Data for the rad50 strain (AID 155);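 also: 0% = growth of vehicle-only cultures of the same strain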; details: S. cerevisiae rad50 strain growth inhibition; at 50.0 µM; active compounds read high
Procedure, shortened: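 Yeast carrying a defined DNA repair defect were exposed to test compounds, and growth was compared with vehicle-treated controls to give percent inhibition.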

[2] = NCI Yeast Anticancer Drug Screen. Data for the mec2-1 strain (AID 157); details: S. cerevisiae mec2-1 strain, at 50.0 µM, active compounds read high
Procedure, shortened: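 mec2-1 yeast strain, carrying an alteration in DNA damage repair or cell cycle control, was exposed to compounds; growth inhibition was measured relative to vehicle-treated controls.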

[3] = NCI Yeast Anticancer Drug Screen. Data for the sgs1 mgt1 strain (AID 161);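 also: 0% = growth of cultures given vehicle only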; details: S. cerevisiae sgs1 mgt1 strain, at 50.0 µM, active compounds read high
Procedure, shortened: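 Yeast cells carrying a defined DNA-repair defect were exposed to test compounds. Growth inhibition was measured relative to vehicle-treated controls.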

[4] = NCI Yeast Anticancer Drug Screen. Data for the cln2 rad14 strain (AID 165);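 also: 0% = growth equal to vehicle treated cultures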; details: S. cerevisiae cln2 rad14 strain, at 50.0 µM, active compounds read high
Procedure, shortened: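 Yeast carrying cln2 and rad14 alterations (cell cycle control and DNA damage repair) were exposed to compounds. Growth inhibition was measured against vehicle-treated controls.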

[5] = NCI Yeast Anticancer Drug Screen. Data for the bub3 strain (AID 167); details: S. cerevisiae bub3 mutant strain, at 50.0 µM, active compounds read high
Procedure, shortened: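 Compounds were applied to a genetically altered yeast strain carrying a cell-cycle control defect. Growth inhibition was scored against vehicle-treated controls.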

[6] = NCI Yeast Anticancer Drug Screen. Data for the mlh1 rad18 strain (AID 175); details: S. cerevisiae mlh1 rad18 strain growth inhibition; at 50.0 µM; active compounds read high
Procedure, shortened: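 Growth inhibition of the yeast strain was measured after compound exposure and expressed relative to vehicle-treated controls. The strain carries defined defects in DNA damage repair.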

Compound | growth inhibition [1] | growth inhibition [2] | growth inhibition [3] | growth inhibition [4] | growth inhibition [5] | growth inhibition [6]
CC1CC=C(C(O)C(C)C)C1 (stereo unspecified) | 0.2% | 6.2% | -2.7% | -11.8% | 4.15% | -0.9%
CCCOC(=O)C1(C)CCC(=O)O1 (stereo unspecified) | 3.7% | 6.1% | 23.4% | -19.9% | -13.2% | -8.85%
O=C1OCC/C1=C\c1ccc(Br)cc1 | 7.2% | -10.2% | 3.3% | -29.6% | 7.5% | -1.1%
O=S(O)CCCCCSSCCCCSSCCCCCS(=O)O | 7.6% | -0.15% | 11.5% | 10.3% | 12.8% | 27.4%
O=C(O)Cn1cnc2c(=O)[nH]c(Nc3ccccc3)nc21 | 24.4% | 9.1% | 34.9% | 5.35% | 15.5% | -17.1%
CCCCCCCCCCCCC(Br)C(=O)OCC (stereo unspecified) | 7.55% | -7.6% | 16.1% | -5.2% | -6.6% | 3.95%
CN(C)C1(C(=O)O)c2ccccc2-c2ccccc21 | 9.85% | 10.6% | 21.8% | -3.45% | 16.3% | -3.3%
CC(C)(C)c1cc(C(=O)O)ccc1C(=O)O | -4.2% | 12.1% | -2.75% | -4.2% | -26.4% | -8.15%
CC12CCC(/C(=N/O)C1=O)C2(C)C (stereo unspecified) | 2.15% | -2.15% | 1.1% | -74.5% | -1.8% | 4.25%
N#C/C(=C/c1cccc([N+](=O)[O-])c1)C(=O)O | 38% | 10.6% | 22.6% | 12.9% | 15.8% | 38%
CCCCCCCCCCCCCCCC(=O)NC(CCCCN)C(=O)NC(CCCCN)C(=O)OCC (stereo unspecified) | 77.9% (active) | 97% (active) | 68.9% | 94.5% (active) | 47.4% | 65.5%
CC(NC(=O)C(NC(=O)c1ccc[n+](Cc2ccccc2)c1)C(C)C)C(N)=O (stereo unspecified) | 0.45% | 8.05% | -2.6% | -6.2% | -1.95% | 23.4%
Cc1ccc(NC(=O)CC(=O)CC(C)C)cc1C | -22.2% | -24.8% | -17.4% | 0.75% | -37% | -10.8%
N#Cc1c(-c2ccccc2)c[nH]c1/N=C/N | -17.6% | -16.8% | -9.75% | -10.4% | -10.2% | -6.5%
O=c1cccc(O)[nH]1 | -14.8% | -17.6% | -15.1% | -0.15% | -15.7% | -8.85%
Nc1cc2c3c(cccc3c1Br)C(=O)OC2=O | 99.5% (active) | 99.8% (active) | 99.7% (active) | 99.3% (active) | 99.7% (active) | 99.5% (active)
CC12CS(=O)(=O)CC1O2 (stereo unspecified) | 1.65% | 3.25% | 2.2% | 1.9% | 2.2% | -13.4%
N#CC(c1ccccc1)N(CCc1ccccc1)C(=O)c1ccc(C(=O)N(CCc2ccccc2)C(C#N)c2ccccc2)cc1 (stereo unspecified) | 15.2% | 26.9% | 7.8% | 13.8% | 6.6% | -11.3%
O=[N+]([O-])c1ccc2[nH]nc(OCc3ccccn3)c2c1 | 35% | 33.4% | -23.8% | 28.1% | 7.15% | 20.9%
CC1CC[N-]C(N)N1.CC1CC[N-]C(N)N1.[Cl][Pd][Cl] (stereo unspecified) | -3.5% | -0.4% | 6.75% | -34.4% | -0.15% | -7.1%
CCc1c(CNc2ccc(Cl)c(Cl)c2)ccc2nc(N)nc(N)c12 | 90.7% (active) | 92.2% (active) | 91.9% (active) | 90% (active) | 90.5% (active) | 89.7% (active)

Compound | growth inhibition [1] | growth inhibition [2] | growth inhibition [3] | growth inhibition [4] | growth inhibition [5] | growth inhibition [6]
COc1ccc(C=Nc2c(O)ccc3c2CCCC3)cc1OC | 9.55% | 4.7% | -6.1% | -49.3% | 1.95% | 14.9%
Cc1onc(-c2ccccc2Cl)c1C(=O)NCC(=O)O | -5.55% | 2.6% | -3.5% | 3.5% | 12.7% | -0.15%
N#CC(CCc1ccccc1)(c1ccccc1)c1ccccc1 | -15.5% | -9.05% | -5.85% | -45.5% | 9.5% | -15.7%
Cc1cccc(C(N)=S)n1 | 14.9% | 7.5% | 11.1% | 23.9% | 18.8% | 22.5%
CCN(CC)S(=O)(=O)Nc1c(C)n(C)n(-c2ccccc2)c1=O | -5.6% | -17.2% | -4.05% | -3.7% | -2% | 14%
COC(=O)c1c(C(=O)Nc2ccccc2)c(-c2ccccc2)n(NC(N)=O)c1C | 8.35% | 3.25% | 4.2% | -17.4% | -1.75% | 17%
O=C1OC(c2ccccc2)=N/C1=C/N1CCCC1C(=O)O (stereo unspecified) | -1% | 5.6% | 15.9% | 10.1% | -4.4% | -6.3%
CCCCn1c(=S)sc2ccccc21 | 15.2% | 4.45% | 20.8% | -50.5% | 21.7% | 22.4%
Oc1ccc2c(c1)CCC2 | 25% | -1.95% | -1.3% | 8% | -10.8% | -19.6%
C/C(=N/NC(=O)C1CCCO1)c1ccc(C)cc1 (stereo unspecified) | 0.95% | -6.5% | -4.75% | -92% | -6.5% | -28.9%
CCC1([N+](=O)[O-])COC2(CCCCC2)OC1 | 6.95% | 23.7% | -11.4% | -1.35% | 13.6% | -13.1%
COC(=O)C1OC(O[C@H]2CC[C@]3(C)[C@H]4CC=C5[C@@H]6CC(C)(C)CC[C@]6(C(=O)OC6OCC(O)C(O)C6OC6OC(C)C(OC7OCC(O)C(O)C7O)C(OC7OCC(O)(CO)C7O)C6O)[C@H](O)C[C@@]5(C)[C@]4(C)CC[C@H]3C2(C)C)C(O)C(O)C1O (stereo partly specified) | 16.1% | -10.3% | -6.1% | 34.6% | 13.6% | 10.3%
CCOC(=S)Sc1ccc2c(c1)-c1ccc(F)cc1C2=O | 7% | 6.3% | 2.1% | 10.2% | -3.85% | -1.65%
O=[N+]([O-])c1ccc2c(c1)Sc1ccccc1N2CCCCCl | -24% | -15.8% | -49.2% | -7.25% | -1.8% | -23.2%
CC12CCC3c4ccc(OC(=O)C56C=CC(=O)C5C5C=CC6CC5)cc4CCC3C1CCC2=O (stereo unspecified) | 11.6% | -16.8% | -2.2% | 16.1% | -4.05% | 0.05%
CC1CC(=O)c2c(O)ccc(O)c21 (stereo unspecified) | -6.1% | -3.65% | -8.9% | -17.4% | -8.15% | 12.2%
CC1(C)C(c2ccccc2)C12CCC1(C2=O)C(c2ccccc2)C1(C)C (stereo unspecified) | -41.8% | -27.8% | -36% | -6.8% | -16.9% | -52.4%
CN(C)CCC(c1ccccc1)C(CO)c1ccccc1 (stereo unspecified) | -24.6% | 8.75% | 9.9% | 7.65% | -2.1% | 12.7%
Cc1c(NC(C)C)ccc(NC(C)C)c1C | 35.3% | 27.6% | 26.3% | 17% | 25.2% | 43.2%
COC(=O)/C(C#N)=C\N1CCNC1=S | -54.8% | -62.8% | -35.9% | -15.9% | -10.4% | -19.5%
